Laboratory results taken from PubChem BioAssay AID1159580 (chemical genetic matrix, 2015).
Several values for one entry are separate records, joined by “and”; a condition that tells them apart may be missing. Identical values can stand only once. Hit rate of the full screen: of about 5,500 compounds, about 2,000 (36%) were called active. About 18% were inconclusive and are not listed. Cut-off read from the data, not from the text of the source: active = normalized growth mostly below about 0.91 (no sharp cut-off); inconclusive = no clear call, values can overlap the other calls; inactive = mostly above about 0.92. The list shows a part of the results.

Assay: chemical genetic growth profiling, strain panel (AID 1159580);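 note: tested at 20 µM; growth read once vehicle control cultures reached saturation at 30 °C; 1 = growth at the plate median or of vehicle wells; lower values mean less growth of the strain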
Details: S. cerevisiae deletion strains, growth OD

Measured: normalized growth

OC[C@@H]1CCCN2CCCC[C@H]12
inactive: locus YAL013W, strain DEP1, hits give low values 0.983 | locus YAL021C, strain ccr4, hits give low values 1.05 | locus YAL026C, strain drs2, hits give low values 1.04 | locus YAL030W, strain snc1, hits give low values 1.03 | locus YBL061C, strain skt5, hits give low values 1.03 | locus YBR009C, strain hhf1, hits give low values 1.01 | locus YBR021W, strain FUR4, hits give low values 0.998 | locus YBR023C, strain chs3, hits give low values 1.05 | locus YBR171W, strain sec66, hits give low values 1.05 | locus YBR229C, strain ROT2, hits give low values 0.998 | locus YBR231C, strain swc5, hits give low values 1.03 | locus YBR279W, strain paf1, hits give low values 1.03 | locus YCL011C, strain gbp2, hits give low values 1.03 | locus YCL016C, strain dcc1, hits give low values 1.03 | locus YCL029C, strain bik1, hits give low values 1.02 | locus YCL061C, strain MRC1, hits give low values 1.02 | locus YCL069W, strain vba3, hits give low values 1.04 | locus YCR088W, strain abp1, hits give low values 1.04 | locus YDL005C, strain med2, hits give low values 1.03 | locus YDL035C, strain GPR1, hits give low values 1.01 | locus YDL040C, strain nat1, hits give low values 1.02 | locus YDL074C, strain BRE1, hits give low values 1.01 | locus YDL101C, strain DUN1, hits give low values 1.01 | locus YDL134C, strain PPH21, hits give low values 0.989 | locus YDL185W, strain tfp1, hits give low values 1.02 | locus YDL192W, strain arf1, hits give low values 1.01 | locus YDR001C, strain nth1, hits give low values 1.02 | locus YDR069C, strain doa4, hits give low values 1.01 | locus YDR101C, strain arx1, hits give low values 1.02 | locus YDR137W, strain rgp1, hits give low values 1.05 | locus YDR159W, strain sac3, hits give low values 0.961 | locus YDR162C, strain NBP2, hits give low values 1.01 | locus YDR195W, strain ref2 1.02 | locus YDR297W, strain sur2, hits give low values 1.01 | locus YDR318W, strain mcm21, hits give low values 1.01 | locus YDR334W, strain swr1, hits give low values 1.02 | locus YDR335W, strain msn5, hits give low values 1.04 | locus YDR388W, hits give low values 1.01 | locus YDR392W, strain spt3, hits give low values 0.945 | locus YDR502C, strain sam2, hits give low values 1.01 | locus YEL003W, strain gim4, hits give low values 1.04 | locus YEL037C, strain rad23, hits give low values 1.03 | locus YEL061C, strain CIN8 (second series), hits give low values 1.02 | locus YEL061C, strain CIN8, hits give low values 1 | locus YER015W, strain faa2, hits give low values 1.03 | locus YER016W, strain bim1, hits give low values 1.02 | locus YER110C, hits give low values 1.02 | locus YER111C, strain swi4, hits give low values 1.03 | locus YER155C, strain BEM2 (second series), hits give low values 1 | locus YER155C, strain BEM2, hits give low values 0.996 | locus YER167W, strain BCK2, hits give low values 1 | locus YFR010W, strain ubp6, hits give low values 1.01 | locus YGL078C, strain dbp3, hits give low values 1 | locus YGL086W, strain mad1, hits give low values 1.01 | locus YGL167C, strain pmr1, hits give low values 1.02 | locus YGL173C, strain kem1, hits give low values 1.02 | locus YGL227W, strain vid30, hits give low values 1.03 | locus YGL240W, strain doc1, hits give low values 1.01 | locus YGL248W, strain PDE1, hits give low values 0.993 | locus YGL253W, strain hxk2, hits give low values 1.05 | locus YGR078C, strain PAC10, hits give low values 1 | locus YGR135W, strain pre9, hits give low values 0.993 | locus YGR252W, strain gcn5, hits give low values 0.957 | locus YHR013C, strain ard1, hits give low values 1.03 | locus YHR027C, strain rpn1, hits give low values 1.01 | locus YHR030C, strain SLT2, hits give low values 0.998 and 1.01 | locus YHR079C, strain IRE1 (second series), hits give low values 1.01 | locus YHR079C, strain IRE1, hits give low values 1.02 | locus YHR094C, strain hxt1, hits give low values 1.01 | locus YHR129C, strain ARP1, hits give low values 1.01 | locus YHR142W, strain chs7, hits give low values 1.04 | locus YHR200W, strain rpn10, hits give low values 1.02 | locus YIL066C, strain RNR3, hits give low values 1.01 | locus YIL073C, strain SPO22, hits give low values 1.05 | locus YIL125W, strain kgd1, hits give low values 1.01 | locus YIR030C, strain dcg1, hits give low values 1.01 | locus YJL092W, strain hpr5, hits give low values 1.03 | locus YJL095W, strain BCK1 (second series), hits give low values 1.02 | locus YJL095W, strain BCK1, hits give low values 1.03 and 1 | locus YJL115W, strain asf1, hits give low values 1.03 | locus YJL129C, strain trk1, hits give low values 1.06 | locus YJL134W, strain LCB3, hits give low values 0.978 | locus YJL154C, strain vps35, hits give low values 1.02 | locus YJL164C, strain tpk1, hits give low values 1.02 | locus YJL166W, strain qcr8, hits give low values 1.02 | locus YJL168C, strain set2, hits give low values 1 | locus YJL187C, strain SWE1 (second series), hits give low values 1.02 | locus YJL187C, strain SWE1, hits give low values 1.04 | locus YJR043C, strain POL32, hits give low values 0.992
